# Reference: PubChem BioAssay (Tox21)
# Inconclusive results are not listed. Calls of active or inactive are those of the source. Calls come from the whole dose curve; as a rule, active = well fitted cell-killing curve with a large enough effect in the repeat runs; inconclusive = weak or mixed curves; inactive = no such curve, though single readings can be large or run the other way.
# Test: qHTS assay to identify small molecule agonists of the peroxisome proliferator-activated receptor delta (PPARd) signaling pathway - cell viability counter screen (AID 743211); note: nearly all actives have a fitted effect of over 55% in size
# Conditions: PPARd-bla HEK293H viability, CellTiter-Glo luminescence, 17 h; series mostly up to 62.6 µM
# From the text: U.S. Tox21 Program National Center for Advancing Translational Sciences [NCATS] NIH Chemical Genomics Center [NCGC] U.S. Environmental Protection Agency [EPA] National Institutes of Environmental Health Sciences [NIEHS] National Toxicology Program [NTP] U.S. Food and Drug Administration [FDA] Tox21 Assay Overview: The peroxisome proliferator-activated receptors (PPARs) are lipid-activated transcription factors of the nuclear receptor superfamily with three distinct subtypes namely PPAR alpha, PPAR delta (PPARd) and PPAR gamma. All these subtypes heterodimerizes with Retinoid X receptor (RXR) and have different physiological functions. […] To identify the compounds that activate PPAR-delta signaling, GeneBLAzer PPAR delta UAS-bla HEK293H cell line (Invitrogen, Carlsbad, CA, USA) containing a beta-lactamase reporter gene under the control of an Upstream Activator Sequence (UAS) was used to screen the Tox21 compound library. The cytotoxicity of the Tox21 compound library against the PPARd-bla cell line was tested in parallel by measuring the cell viability using CellTiter-Glo assay (Promega, Madison, WI) in the same wells.
# Tox21 Assay Protocol Summary: PPARd-bla cells were dispensed at 3000 cells/6uL/well in 1536-well black wall/clear bottom plates using a Multidrop Combi (Thermo Fisher Scientific, Waltham, MA) dispenser. After the assay plates were incubated at 37 C and 5% CO2 for 5 h, 23 nL of compounds dissolved in DMSO, positive controls or DMSO only was transferred to the assay plate by a Pintool station (Kalypsys, San Diego, CA). The assay plates were incubated at 37C for 17 h. After 1 uL of LiveBLAzerTM B/G FRET substrate was added using a Bioraptr Flying Reagent Dispenser (FRD) workstation (Beckman Coulter, Indianapolis, IN, USA), the plates were incubated at room temperature for 2 h, and fluorescence intensity was measured by an Envision plate reader (PerkinElmer, Shelton, CT). For cell viability readout that measures cytotoxicity, 3 ul/well of CellTiter-Glo reagent was added into the assay plates using a Bioraptr FRD. After 30 min incubation at room temperature, the luminescence intensity in the plates was measured using a ViewLux plate reader (PerkinElmer).
row,Compound,outcome
1,COC(=O)C1=C(C)NC(C)=C(C(=O)OC(C)C)C1c1cccc2nonc12 (stereo not given),inactive
2,CC1=NN(c2cccc(S(=O)(=O)O)c2)C(=O)C1,inactive
3,C=CC(=O)OCCCl,inactive
4,Nc1ccn([C@@H]2O[C@H](CO)[C@@H](O)[C@@H]2O)c(=O)n1,inactive
5,CN(C)CCN(C)CCN(C)C,inactive
6,C[N+]1(C)[C@@H]2CC(OC(=O)[C@H](CO)c3ccccc3)C[C@H]1[C@@H]1O[C@@H]12 (stereo not given in full),inactive
7,CCNS(=O)(=O)c1ccc(C)cc1,inactive
8,CN1C(C)(C)CC(O)CC1(C)C,inactive
9,CCCCCCCC1CCCC1=O (stereo not given),inactive
10,NC(CCC(=O)O)C(=O)O (stereo not given),inactive
11,CCOCC(C)O (stereo not given),inactive
12,c1coc(CNc2ncnc3nc[nH]c23)c1,inactive
13,CCC(C)(CN(C)C)OC(=O)c1ccccc1 (stereo not given),inactive
14,CC(C)C[C@@H](N)C(=O)O,inactive
15,CCCCCCCCN1CCCC1=O,inactive
16,[O-][n+]1cccc(CO)c1,inactive
17,CC(=O)C1CCCCC1=O (stereo not given),inactive
18,CC(C)[C@H]1CC[C@@H](C)CC1=O,inactive
19,CN1CCC(=C2c3ccccc3CCc3cccnc32)CC1,inactive
20,NO,inactive

row,Compound,outcome
1,c1ccc(Cc2ccccc2)cc1,inactive
2,O=C(O)CCCC[P+](c1ccccc1)(c1ccccc1)c1ccccc1,inactive
3,CCCCCCCCCCCCCCC(=O)O,inactive
4,Cc1ccccc1N=C(N)N=C(N)N,inactive
5,NC(=O)N1c2ccccc2CC(=O)c2ccccc21,inactive
6,Cc1c(N)c(=O)n(-c2ccccc2)n1C,inactive
7,COc1cc(C(=O)NCc2ccc(OCCN(C)C)cc2)cc(OC)c1OC,inactive
8,Cc1onc(-c2c(Cl)cccc2Cl)c1C(=O)Cl,inactive
9,CC(COc1ccccc1)NN (stereo not given),inactive
10,O=CN(CCO)CCO,inactive
11,CN1CCN(c2cc3c(nn2)Oc2ccccc2N3C)CC1,inactive
12,Clc1cc(Cl)cc(Cl)c1,inactive
13,CC(C)CC(C)(N)C#N (stereo not given),inactive
14,CCCCOCCOC(=O)COc1cc(Cl)c(Cl)cc1Cl,inactive
15,CCCc1ncc(C[n+]2ccccc2C)c(N)n1,inactive
16,CC(N)C12CC3CC(CC(C3)C1)C2 (stereo not given),inactive
17,COc1cccc(OC)c1C(=O)N[C@@H]1C(=O)N2[C@@H]1SC(C)(C)[C@@H]2C(=O)O,inactive
18,CC(CC=O)CC(C)(C)C (stereo not given),inactive
19,NCCCC(N)(C(=O)O)C(F)F (stereo not given),inactive
20,CCCCS(=O)(=O)N[C@@H](Cc1ccc(OCCCCC2CCNCC2)cc1)C(=O)O,inactive
